Experimental findings from PubChem BioAssay are described below.

Each structure is given as a SMILES string. For part of these data: Measured potencies and affinities stand elsewhere. Results filed as inconclusive are left out. Calls of active or inactive are those of the source. Unless noted, how the calls were made is not given here.

The nature of test [1]: blood-stage malaria parasite viability loss – strain 3D7, DAPI fluorescence, 100 nL, primary screen (AID 1184).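 Further: parasites grown inside human red blood cells in medium with human serum.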 The conditions noted are these: P. falciparum 3D7 growth, 3 d, higher = more signal.
In test [2] the target is Homeobox protein Hox-A13 (Mus musculus) (UniProt Q62424). As to the kind of experiment: disruptors of Hoxa13 oligonucleotide interaction – biochemical, fluorescence polarization, labeled oligonucleotide, primary screen (AID 1185). The settings on record: Hoxa13:DNA binding, 15 min, higher = more signal, called active from +8 up or from −8 down.
Sequence of Homeobox protein Hox-A13 (Mus musculus) (Q62424 whole entry, looked up): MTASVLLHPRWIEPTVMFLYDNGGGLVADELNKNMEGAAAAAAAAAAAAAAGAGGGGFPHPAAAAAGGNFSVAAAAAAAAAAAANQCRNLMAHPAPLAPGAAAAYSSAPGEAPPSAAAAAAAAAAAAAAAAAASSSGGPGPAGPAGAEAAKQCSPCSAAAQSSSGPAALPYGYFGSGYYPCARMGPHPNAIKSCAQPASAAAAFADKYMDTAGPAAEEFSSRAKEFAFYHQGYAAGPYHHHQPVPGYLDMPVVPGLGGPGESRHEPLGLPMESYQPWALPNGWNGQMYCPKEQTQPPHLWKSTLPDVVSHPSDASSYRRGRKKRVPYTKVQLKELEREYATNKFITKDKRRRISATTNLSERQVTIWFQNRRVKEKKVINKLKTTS
The nature of test [3]: blockers of DNA damage checkpoint Chk1 activation – imaging, HeLa, hydroxyurea, phospho-Chk1 antibody, percent positive cells, primary screen (AID 1186). The settings on record: hydroxyurea-induced phospho-Chk1 immunofluorescence imaging, higher = more signal.
A short description of test [4]: blockers of DNA damage checkpoint Chk1 activation – imaging, HeLa, hydroxyurea, phospho-Chk1 nuclear intensity, primary screen (AID 1187). The settings on record: hydroxyurea-induced phospho-Chk1 immunofluorescence imaging, higher = more signal.
The nature of test [5]: fungal growth arrest, C. neoformans – Alamar Blue, cherry-picks, dose response (AID 686998;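 active means falling signal with fitted half-maximal potency no higher than twice the top valid tested dose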). The settings on record: Cryptococcus neoformans growth, 24 h; series mostly up to 35 µM. A general note: Resazurin is reduced to fluorescent resorufin, in cell work by metabolically active cells.
Test [6] in a line: C. neoformans lysis by adenylate kinase leakage – AK release luminescence, cherry-picks, dose response (AID 687000;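 active means fitted dose curve reaches 40% lysis signal rise at or below the highest valid concentration tested for that sample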;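 further: luminescent detection of adenylate kinase leaking from lysed yeast; 0% = median neutral control signal and 100% = double that signal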). The conditions noted are these: 4 h, 100% = twice the neutral-control signal; series mostly up to 15 µM.
A short description of test [7]: viability loss in HepG2 hepatoma cells – cell-based, cherry-picks, set 2, cytotoxicity control, dose response (AID 687002;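 active means a dose-response fit showing signal loss, with half-maximal concentration no higher than twice the top tested dose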). The conditions noted are these: ATP luminescence (CellTiter-Glo), 48 h; series mostly up to 26 µM.

For the molecule `CC(C)C[C@@H]1NC(=O)[C@@H]2C[C@H](C(=O)NCCCCCNC(=O)CS)[C@H](c3cccc(OCCO)c3)N2C1=O`, the z-score in test [1] was -0.37; in test [2], -2.89 (inactive); in test [3], 0.611 (inactive); in test [4] it was 0.419 (inactive).
`NC(=O)NCC#Cc1ccc2c(c1)[C@]1(C(=O)N2)[C@H](c2ccc(OCCO)cc2)N2[C@H](c3ccccc3)[C@H](c3ccccc3)OC(=O)[C@H]2[C@@H]1C(=O)Nc1nc2ccccc2s1`: the z-score was -0.745 in test [1], 0.706 (inactive) in test [2], 0.0953 (inactive) in test [3] and 0.219 (inactive) in test [4].
For the molecule `COC(=O)C1=CC(c2ccc(CO)cc2)=CC(c2cccs2)N(C)C=C1C(=O)OC` (configuration not stated), the z-score was -1.75 in test [1], -6.41 (inactive) in test [2], -0.261 (inactive) in test [3] and -0.22 (inactive) in test [4].
The corresponding values for `CCN(CC)c1ccc(N2CC=CC34O[C@@H]5C=CCOC(=O)[C@@H]5[C@H]3C(=O)N(C(CO)C(C)C)[C@@H]4C2=O)cc1` (some centres not stated) are -0.45, -3.03 (inactive), -0.623 (inactive) and 0.286 (inactive).
In the case of `CC(C)(C)OC(=O)CC[C@@]1(C(=O)N2CCOCC2)N=C(c2ccc(OCCCO)cc2)O[C@@H]1c1ccccc1`, the z-score was -1.19 in test [1], -4.03 (inactive) in test [2], -0.31 (inactive) in test [3] and -0.323 (inactive) in test [4].
The corresponding values for `COC(=O)C(CC#Cc1ccc2c(c1)[C@]1(C(=O)N2)[C@H](C(=O)O)[C@H]2C(=O)O[C@H](c3ccccc3)[C@H](c3ccccc3)N2[C@@H]1c1ccc(OCCO)cc1)C(=O)OC` are -2.14, -6.34 (inactive), -0.192 (inactive) and 0.124 (inactive).
The corresponding values for `C=C(C1=CCN(S(=O)(=O)c2ccc(C)cc2)C1)[C@@H](OC(C)=O)[C@@H]1CCCN1S(=O)(=O)c1ccccc1[N+](=O)[O-]` are -2.68, -3.62 (inactive), -0.353 (inactive) and 0.0039 (inactive).
`C=CC[C@]1(C(=O)N2CCCCC2)COC(c2ccc(OCCCO)cc2)=N1`: the z-score was -2.13 in test [1], -4.15 (inactive) in test [2], -0.8 (inactive) in test [3] and -1.06 (inactive) in test [4].
The corresponding values for `C=CCNC(=O)[C@H]1[C@@H]2C(=O)O[C@@H](c3ccccc3)[C@@H](c3ccccc3)N2[C@@H](c2ccc(OCCO)cc2)[C@]12C(=O)Nc1ccc(C#CCCO)cc12` are -0.739, -3.71 (inactive), -0.229 (inactive) and -0.205 (inactive).
In the case of `CCCNC(=O)[C@@]1(Sc2ccc(C)cc2)CC(=O)N(Cc2cc(C(F)(F)F)cc(C(F)(F)F)c2)[C@@H]1c1ccc(CO)cc1I`, the z-score in test [1] is -0.975; in test [2], -2.86 (inactive); in test [3] it was -0.661 (inactive); in test [4], -0.6 (inactive).
In the same order, the values of `C=CCN1C(=O)[C@@]2(O[C@@H](CCn3cc(CCO)nn3)[C@H]([Si](C)(C)c3ccc(OC)cc3)[C@H]2C)c2cc(NC(=O)c3ccc(OC)cc3)ccc21` are -2.65, -4.19 (inactive), 1.09 (inactive) and 1.28 (inactive).
In the same order, the values of `COCCCNC(=O)[C@@]1(Cc2ccccc2)N=C(c2ccc(OCCCO)cc2)O[C@H]1c1ccccc1N=[N+]=[N-]` are -2.43, -3.11 (inactive), -0.362 (inactive) and -0.373 (inactive).
As to `COc1ccc(C#Cc2ccc3c(c2)[C@]2(C(=O)N3)[C@H](c3ccc(O)cc3)N3[C@H](c4ccccc4)[C@H](c4ccccc4)OC(=O)[C@H]3[C@@H]2C(=O)N2CCN(c3ncccn3)CC2)cc1`, the z-score in test [1] is -2.28; in test [2], 0.562 (inactive); in test [3] it was 0.396 (inactive); in test [4] it was 0.583 (inactive).
With `CCOC(=O)C[C@H]1[C@H](OC(=O)c2ccc(C(=O)c3ccccc3)cc2)[C@@H](NC(=O)Cc2ccc(OC)cc2)c2cc(OCCCO)ccc2N1C(=O)Cc1ccc(OC)cc1`, the z-score was -0.283 in test [1], -2.01 (inactive) in test [2], 0.0944 (inactive) in test [3] and 0.0944 (inactive) in test [4].
Consider `NCCCCCNC(=O)[C@H]1C[C@H]2C(=O)NCC(=O)N2[C@H]1c1ccc(O)cc1`, for which the z-score in test [1] is -0.223; in test [2], -0.587 (inactive); in test [3], 0.637 (inactive); in test [4], 0.791 (inactive).
The corresponding values for `COc1ccc([Si](C)(C)[C@H]2[C@H](CC(=O)N(CCO)Cc3ccccc3)O[C@@]3(C(=O)N(Cc4ccc(N5CCOC5=O)cc4)c4ccccc43)[C@@H]2C)cc1` are -1.04, -1.48 (inactive), -0.0614 (inactive) and 0.0752 (inactive).
In the same order, the values of `COC(=O)C(CC#Cc1ccc2c(c1)[C@]1(C(=O)N2)[C@H](c2ccccc2OCCO)N2[C@H](c3ccccc3)[C@H](c3ccccc3)OC(=O)[C@H]2[C@@H]1C(=O)N1CCCCCCC1)C(=O)OC` are -2.2, 3.62 (inactive), 0.114 (inactive) and 0.72 (inactive).
In the case of `COc1ccc(CCNC(=O)[C@@]2(Sc3ccc(C)cc3)CC(=O)N(Cc3ccccc3)[C@@H]2c2ccc(CO)cc2I)cc1`, the z-score in test [1] was -1.01; in test [2], -1.1 (inactive); in test [3] it was 0.0564 (inactive); in test [4], 0.672 (inactive).
In the same order, the values of `C=C(/C(=C/C[C@H](OC(C)=O)c1cccc(OCCO)c1)c1cc(C(=O)OC)ccc1OC)C(C)C` are -1.79, -4.34 (inactive), 0.209 (inactive) and 0.641 (inactive).
The corresponding values for `C=C(COC)C(=O)CC[C@@H](OC(=O)c1ccccc1-c1ccccc1C(=O)O)c1cccc(OCCO)c1` are -1.24, -4.82 (inactive), 0.273 (inactive) and -0.307 (inactive).
In the same order, the values of `COc1ccc([Si](C)(C)[C@H]2[C@H](CCO)O[C@@]3(C(=O)N(Cc4ccc(N5C(=O)c6cccc7cccc5c67)cc4)c4ccccc43)[C@@H]2C)cc1` are -1.23, -0.82 (inactive), -1.48 (inactive) and -1.39 (inactive).
With `Cc1ccccc1CN(C)C[C@H]1OCc2cn(nn2)CCCC(=O)N([C@@H](C)CO)C[C@H]1C`, the outcome in test [5], in test [6] and in test [7] was inactive.
